Test results reported in PubChem BioAssay AID720641 (ICCB-Longwood Screening Facility, Harvard Medical School, 2013).
Among all 170,000 compounds or so, about 900 (0.53%) were called active.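 How the source made its calls: active means relative growth at most 50% at the other temperature and 20+ points below 30 °C, or under 10% at both; inactive means the rest, inconclusive results apart.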 Many of the other results were omitted from the sample, so actives are more common in it than they were.

Assay: S. aureus growth inhibition at 42 and 30 °C, primary screen, LtaS inhibitor project, RN4220, two temperatures (AID 720641)
Settings: OD600, 20 h, 42 °C, stronger effect = lower value

Row | SMILES | relative growth | relative growth (measured here: growth at 30 °C)
1 | CN(C)S(=O)(=O)c1ccc(C(=O)Nc2nnc(C3CC3)o2)cc1 | 78.8% (inactive) | 59.5%
2 | CCn1nc(C(=O)OCCCCN2C(=O)c3ccccc3C2=O)c2ccccc2c1=O | 98.7% (inactive) | 94.4%
3 | CCc1ccc(CNC(=O)c2ccc(CS(=O)c3ccc(Br)cc3)o2)cc1 (stereo not drawn) | 19.5% (active) | 45.9%
4 | Cn1c(NCc2ccccc2)nc2ccccc21 | 105% (inactive) | 64.6%
5 | Cc1ccc(Nc2nc3ccccc3nc2-n2nc(C)cc2C)c(Cl)c1 | 102% (inactive) | 86.6%
6 | c1ccc(-c2nc3ccccc3nc2N2CCCC2)cc1 | 97.9% (inactive) | 98.8%
7 | CC1CCCCN1C(=O)c1ccc(Br)cc1 (stereo not drawn) | 99.9% (inactive) | 91.1%
8 | CN(C)/N=C/c1ccc(OC(=O)c2ccco2)cc1 | 91.3% (inactive) | 89.5%
9 | CCN1CCN(C(=O)N[C@@H](C(=O)N[C@@H]2C(=O)N3C(C(=O)O)=C(CSc4nnnn4C)CS[C@H]23)c2ccc(O)cc2)C(=O)C1=O | -0.62% (active) | -0.46%
10 | O=C(Cc1n[nH]c(=O)c2ccccc12)N/N=C/c1ccc(-c2ccc(Br)cc2)o1 | 95.6% (inactive) | 86.9%
11 | CCOC(=O)c1oc2nc(-c3ccccc3)cc(-c3ccco3)c2c1N | 97.1% (inactive) | 91.1%
12 | CS(=O)(=O)c1ccc(-c2nnc(NC(=O)c3ccc4c(c3)OCCO4)o2)cc1 | 84.8% (inactive) | 85.3%
13 | CCOC(=O)c1cc2oc(C)cc2n1CCCN1C(=O)c2ccccc2C1=O | -0.65% (active) | -0.53%
14 | CCOC(=O)Nc1nc2c(ccc3ccccc32)s1 | 92.4% (inactive) | 91.2%
15 | CCOc1ccc(C(=O)N2CCC(Cc3ccccc3)CC2)cc1 | 122% (inactive) | 75.5%
16 | COc1ccc(OCCn2c(S(=O)(=O)Cc3ccccc3)nc3ccccc32)cc1 | 132% (inactive) | 101%
17 | c1snnc1C12CC3CC(CC(C3)C1)C2 | 103% (inactive) | 109%
18 | NC(=O)N/N=C1/C=C(c2ccccc2)C(O)(c2ccccc2)C1 (stereo not drawn) | 109% (inactive) | 91.3%
19 | Cc1nc2ccccc2nc(C)c1=NOCC(=O)Nc1ccc(S(=O)(=O)N2CCOCC2)cc1 | 102% (inactive) | 96.4%
20 | Oc1ccc(SSc2ccc(O)cc2)cc1 | 3.56% (active) | 3.94%
21 | Cc1ccc(-n2c(C)ccc2C)cc1 | 97.4% (inactive) | 101%
22 | CSc1ccc(Cl)c(C(=O)OCC(=O)N2CCC(C)CC2)c1 | 102% (inactive) | 82%
23 | O=C(Nc1cccc(Cl)c1)Nc1ccccn1 | 61.4% (inactive) | 70%
24 | C=CCNC(=O)c1ccc(S(=O)(=O)N(CC)c2ccccc2)cc1 | 99.8% (inactive) | 91%
